CHX counter – counter-screen for Shiga toxin inhibitors: cycloheximide protein synthesis inhibition; hit rate 12% among 300,000; cell reporter, cycloheximide protein synthesis inhibition counterscreen; max response, %; in the data active means max response mostly above about 13%, no sharp cut-off; inactive means mostly below about 14%; further: read at 38.3 µM for the half of the compounds with a filed dose
AmpC inh no detg – inhibitors of E. coli AmpC beta-lactamase without detergent; hit rate 0.52% among 330,000; AmpC nitrocefin hydrolysis, absorbance 480 nm, 0.0001% Triton; P00811; AID 485341; Potency, µM (top dose mostly 57.1 µM), actives largely listed as inhibitors; further: nearly all actives have a fitted effect of over 20% in size
Target sequence (P00811 whole entry, looked up): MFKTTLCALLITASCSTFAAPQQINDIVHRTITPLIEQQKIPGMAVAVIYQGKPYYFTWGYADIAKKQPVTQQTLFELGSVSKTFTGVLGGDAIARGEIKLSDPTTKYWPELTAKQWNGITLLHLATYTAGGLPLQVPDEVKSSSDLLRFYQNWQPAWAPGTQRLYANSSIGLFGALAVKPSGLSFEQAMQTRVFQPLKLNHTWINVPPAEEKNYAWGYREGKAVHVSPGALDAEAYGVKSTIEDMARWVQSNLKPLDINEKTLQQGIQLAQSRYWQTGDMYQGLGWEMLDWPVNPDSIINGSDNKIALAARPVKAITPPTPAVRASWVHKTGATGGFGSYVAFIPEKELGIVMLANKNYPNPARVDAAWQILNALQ
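20 mM phosphate pH 7.0 + 0.01% (detergent screen) or 0.0001% Triton X-100; 5.3 nM AmpC reagent; cpd preinc 15 min RT; nitrocefin (800 uM stock) to start; A480 q20 s × 4 min; Activity was normalised to no-enzyme and no-compound control wells.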
NS1 function inh – influenza NS1 inhibition. Potency, µM (doses to about 46.1 µM). hit rate 0.4% among 270,000; calls by dose curve; further: actives are rising curves; nearly all actives have a fitted effect of over 50% in size
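Compounds were scored for reversing the slow growth caused by influenza A NS1 in S. cerevisiae, measured by optical density at 600 nm. Assay medium contained 2% galactose at pH 6.0; NS1-free yeast of the same strain were the positive control.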
AmpC detergent – AmpC beta-lactamase inhibition with detergent present. P00811. AmpC hydrolysis of nitrocefin, absorbance 480 nm, 0.01% Triton. Potency, µM (highest dose often 114 µM), hits mostly inhibitors. hit rate 0.041% among 370,000; further: nearly all actives have a fitted effect of over 25% in size
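20 mM phosphate pH 7.0 + 0.01% (detergent screen) or 0.0001% Triton X-100; 5.3 nM AmpC reagent; cpd preinc 15 min RT; nitrocefin (800 uM stock) to start; A480 q20 s × 4 min; Activity was normalised to no-enzyme and no-compound control wells.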
Shiga inhibitor – inhibitors of Shiga toxin in Vero cells. hit rate 9.2% among 290,000. Vero cells, Shiga toxin protein synthesis inhibition reporter. inhibition, % at 38.7 µM. AID 2315; in the data active means inhibition mostly above about 28%, no sharp cut-off; inactive means mostly below about 43%
A number is an active result; . = inactive; ? = inconclusive; / = no result given; + = active, no number. This excerpt belongs to a sample that is enriched for hits. Unless noted, the call rests on the fitted dose curve; in most records, active means well fitted curve in the direction sought with a large enough effect; inconclusive means small, poorly fitted or top-dose-only effect, or another doubt; inactive means no such curve, though single readings can be large; an effect the other way counts as inactive or inconclusive.

SMILES	CHX counter	AmpC inh no detg	NS1 function inh	AmpC detergent	Shiga inhibitor
Cc1cc2oc(=O)cc(CN3CCCCC3)c2cc1O	27	.	.	.	.
COC(=O)c1cc2c(ccn2-c2ccc(F)cc2)n1Cc1ccc(C#N)cc1	.	.	.	.	.
CCCC[C@H](NC(=O)[C@H](CC(C)C)NC(=O)[C@@H](Cc1c[nH]c2ccccc12)NC(=O)[C@H](Cc1ccccc1)NC(=O)[C@@H](Cc1c[nH]c2ccccc12)NC(=O)[C@H](CC(N)=O)NC(=O)[C@@H](Cc1c(Cl)cccc1Cl)NC(=O)[C@@H]1CCCN1C(=O)[C@H](Cc1ccccn1)NC(=O)[C@@H]1CCCN1C(=O)[C@H](N)CCCCNC(=O)c1cccnc1)C(N)=O	.	/	/	/	.
CC(=O)Nc1ccc(C(=O)N(C)C(C(=O)Nc2ccc(C)cc2)c2ccccn2)cc1 (configuration not stated)	.	.	.	.	.
c1ccc2c(CSc3nnc(-c4ccncc4)o3)cccc2c1	.	.	.	.	.
Cc1cc(C(=O)CSc2nnnn2C)c(C)n1Cc1ccco1	71	.	.	.	87
Cc1cc(C(=O)NNc2c(Cl)cccc2Cl)no1	.	.	.	.	.
CN(CCC1CCCCO1)C(=O)CCc1nnc(C2CCCCC2)o1 (configuration not stated)	31.5	.	.	.	40.2
CCC1(CCSC(=N)N)C(=O)NC(=O)NC1=O	/	/	.	/	/
Cc1cccn2cc(-c3ccc(S(=O)(=O)N4CCCCC4)cc3)nc12	.	.	.	.	.
N#C/C(=C/c1ccncc1)c1nc2ccccc2s1	29.9	.	.	.	43.7
CCOC(=O)c1c(OCC)[nH]c2ccc(O)cc12	.	.	.	.	.
C=CCOc1ccccc1CN(C(=O)CCl)c1ccc2c(c1)OCO2	17	.	.	?	49
Fc1ccc(Nc2nc(SCc3cccc(F)c3)nc3ccccc23)cc1	/	/	/	.	/
CC[C@H](C)[C@H](NC(=O)CNC(=O)[C@H](CCCNC(=N)N)NC(=O)[C@H](CO)NC(=O)[C@H](C)NC(=O)[C@H](Cc1ccc(O)cc1)NC(=O)[C@H](Cc1c[nH]c2ccccc12)NC(=O)[C@H](C)NC(=O)[C@@H]1CCCN1C(=O)[C@H](CC(N)=O)NC(=O)[C@@H](NC(=O)[C@H](CC(=O)O)NC(=O)[C@@H]1CCCN1C(=O)[C@@H](NC(=O)[C@H](CCCNC(=N)N)NC(=O)[C@@H](NC(=O)[C@H](CCC(=O)O)NC(=O)[C@H](CCSC)NC(=O)[C@H](CO)NC(=O)[C@H](Cc1cnc[nH]1)NC(=O)[C@H](CCCNC(=N)N)NC(=O)[C@H](Cc1cnc[nH]1)NC(=O)[C@@H](NC(=O)[C@H](CCCNC(=N)N)NC(=O)[C@@H](N)CO)[C@@H](C)O)[C@@H](C)CC)[C@@H](C)O)[C@@H](C)CC)C(=O)N[C@@H](CCCNC(=N)N)C(=O)N1CCC[C@H]1C(=O)N[C@H](C(=O)NCC(=O)N[C@@H](CCCNC(=N)N)C(=O)N[C@@H](Cc1ccccc1)C(N)=O)C(C)C	.	/	/	/	.
O=C(CN1CCCc2ccccc21)N/N=C/c1ccccc1	21.3	.	.	.	.
CCOC(=O)c1cc(-c2ccc(F)cc2)n(CCC(=O)Nc2cc(OC)cc(OC)c2)c1C	/	/	/	.	/
CCOc1ccccc1Oc1coc2cc(OC(=O)N(C)C)ccc2c1=O	36	.	.	.	55
Cc1ccc(NC2=NCCC2)cc1Cl	.	.	.	.	.
O=C(NCCCN1CCCC1=O)c1cccc(NS(=O)(=O)c2ccc(Br)cc2)c1	/	.	/	.	/
Cc1cccc(NC(=O)CCCc2ccccc2)c1	57	.	.	.	73
COc1c2c(c3c(c1CCC(=O)O)OC(C)(C)C=C3)OC(C)(C)C=C2	/	/	.	/	/
CCCC(C(=O)NC(C)(C)C)N(CC1CCCO1)C(=O)CNS(=O)(=O)c1ccc(F)cc1 (configuration not stated)	.	.	.	.	.
COc1ccccc1CN(C(=O)CNC(=O)c1ccco1)C(C(=O)NCC1CCCO1)c1ccc(OC)c(OC)c1 (configuration not stated)	.	.	.	?	.
Cc1ccc2nc(/C(C#N)=C/c3ccccc3C(=O)O)[nH]c2c1	18	?	.	.	.
SMILES	CHX counter	AmpC inh no detg	NS1 function inh	AmpC detergent	Shiga inhibitor
Cc1nc(/N=C\N(C)C)sc1C(=O)Nc1ccccc1	.	.	.	.	50.7
Cc1ccc(CNC(=O)c2sc3nc(-c4ccccc4)cn3c2C)cc1	/	/	/	.	/
CCc1nonc1NC(=O)c1oc2cc(Br)ccc2c1C	15.4	.	.	.	.
Cc1cccc(Nc2c(-c3cccs3)nc3nc(C)cc(C)n23)c1	/	/	/	.	/
CCC(=O)Nc1cccc(C(=O)/C=C/c2ccccc2)c1	25	.	.	.	.
O=C(NCc1ccccc1)Nc1cccn(Cc2ccccc2F)c1=O	20	.	.	?	.
CCCn1c(COc2ccccc2)nc2ccccc21	8.3	.	.	.	.
CC1=NN(c2ccc(C)cc2)C(=O)/C1=C/c1ccc(-c2cc([N+](=O)[O-])ccc2O)o1	.	15.8µM	.	.	.
O=C1N=C(N2CCCC2)S/C1=C\C=C\c1ccccc1	46.7	.	.	.	69.2
COc1cccc(CNc2nc3nc(C)c(Cl)c(C)n3n2)c1	34.7	.	.	.	47.6
Cc1ccc(C(=O)c2ccc(O)cc2)cc1C	18	.	.	?	.
CSc1nc2c(c(=O)[nH]c(=O)n2C)n1CCCc1ccccc1	.	.	.	.	.
COc1ccc(OCc2nc3ccccc3n2C(C)c2ccccc2)cc1 (configuration not stated)	/	/	/	.	/
CCOc1cccc(C(=O)Nc2ccc(N3CCCC3)cc2)c1	16.6	.	.	.	.
Cc1ccc(OCCn2nnc3sc4c(c3c2=O)CCC(C(C)(C)C)C4)cc1 (configuration not stated)	/	/	/	.	/
O=C(NNC(=O)c1cccs1)c1ccc(Cl)cc1	19.0	.	.	.	.
CCOC(=O)N/N=C/c1c(F)cccc1F	25	.	.	.	35
CCOc1ccc2nc(NC(=O)Nc3ccccc3)sc2c1	22	.	.	.	.
CC(C)(C)C(=O)/C=C1\NC(=O)CS1	.	.	/	.	.
COc1ccc(-c2cc(C3CCNCC3)[nH]n2)cc1	.	.	.	.	.
COc1ccc(CCNC(=O)c2nnn(-c3ccc4c(c3)OCCO4)c2N)cc1OC	70.0	.	.	.	151.1
O=C(N/N=C/c1cccc(O)c1)c1ccccc1O	49	.	.	.	68
COc1cccc(/C=C2/SC(=S)N(CCCC(=O)Nc3ccc(O)cc3)C2=O)c1	27	.	.	.	44
CCNC(=O)COc1ccc2ccccc2c1	71	.	.	.	58
CCOc1ccccc1NC(=O)Cc1coc2c(C)c(C)ccc12	/	/	/	.	/
SMILES	CHX counter	AmpC inh no detg	NS1 function inh	AmpC detergent	Shiga inhibitor
CCCCNC(=O)C1CC(c2cccc(F)c2)=NO1 (configuration not stated)	33	.	.	.	58
O=C(c1ccccc1)N1CCN(CC(O)Cn2ccc3ccccc32)CC1 (configuration not stated)	.	.	.	.	.
O=P(O)(O)C(O)(Cn1ccnc1)P(=O)(O)O	.	/	/	/	.
CC(=O)c1ccc(NC(=O)CCOc2cc(C)ccc2C)cc1	41	.	.	.	115
CCOc1ccc(OCc2cccc(C(=O)Nc3ccc(CN4CCCCC4)cc3)c2)cc1	122	.	.	.	87
C/C(=N\NC(=O)CN(c1ccc(Oc2ccccc2)cc1)S(C)(=O)=O)C(C)(C)C	33	.	/	.	.
CC(=O)c1ccc(C(=O)N2CCCC(CNC(=O)c3ccccc3Cl)C2)cc1 (configuration not stated)	15.5	.	.	.	.
COc1ccccc1NC(=O)c1ccc(-c2ccccc2F)o1	28	.	.	?	70
Cc1cccc(N(O)C(=O)Nc2cccc(Cl)c2)c1	37.2	.	.	.	56.0
Cc1cc(/C=N/NC(=O)c2cccc([N+](=O)[O-])c2)c(C)n1-c1ccccc1	34	.	.	.	.

Assay outcomes from PubChem BioAssay.
